Reference: PubChem BioAssay AID1985 (Southern Research Specialized Biocontainment Screening …, 2009)
In all, about 2,300 compounds went through this assay and about 1,000 (43%) were called active. No rule for the calls is given here. The set was probably picked from earlier hits. The list shows a part of the results. Entries with a potency or affinity are not part of this list.

Assay: modified counter assay using GFP fluorescence, PhoP regulon inhibitor project, dose response (AID 1985)
Conditions: S. Typhi, 4 h; series mostly up to 150 µM
In the case of COc1ccc(C(=O)Oc2ccc(/C=N/O)cc2)cc1, the outcome is reported as “inactive”. For COc1ccc(NC(=O)C(Cc2ccccc2)n2cccc2)cc1 (stereo unspecified), the outcome was “inactive”. With COc1cc(/C=C/C(=O)O)cc2c1OCCO2 the outcome was “inactive”. With CC(=O)c1cc(O)c2ccccc2c1O the outcome was “inactive”. With CN1CCCN(S(=O)(=O)c2ccc3c(c2)OCCO3)CC1 the outcome was “inactive”. With O=C(Nc1ccc(Cl)cc1)N1CCCN(Cc2ccccc2F)C1 the outcome was “inactive”. In the case of CCN1CCN(C(=O)Nc2ccc(Cc3ccc(NC(=O)N4CCN(CC)CC4)cc3)cc2)CC1, the outcome is reported as “inactive”. With CCOC(=O)N1CCN(C(=S)NC(=O)c2ccc(Br)cc2)CC1 the outcome was “inactive”. For O=C(Cn1c(=O)oc2cc(S(=O)(=O)N3CCCC3)ccc21)N1CCN(c2ccccc2F)CC1, the outcome was “inactive”. With Cc1oc2c(O)c(O)ccc2c(=O)c1-c1ccccc1 the outcome was “inactive”. In the case of CCCC(=O)N1CCN(c2ccc(NC(=S)NC(=O)c3cccc(C)c3)cc2)CC1, the outcome is reported as “inactive”. In the case of CCCNC(=O)C1CCN(c2ccc(S(=O)(=O)N3CCOCC3)cc2Cl)CC1, the outcome is reported as “inactive”. With CCN(CC)S(=O)(=O)c1ccc(N2CCOCC2)c(C(=O)O)c1 the outcome was “inactive”. In the case of CCOc1ccc2nc(NC(=O)C3=NNC(=O)CC3)sc2c1, the outcome is reported as “inactive”. In the case of Cc1ccccc1Oc1ccc(Oc2ccccc2C)nn1, the outcome is reported as “inactive”. With CC(=O)c1cccc(NC(=O)CCC2CCCC2)c1 the outcome was “inactive”. For Cc1ccc(NC(=O)CCNC(=O)c2ccccc2)cc1F, the outcome was “inactive”. In the case of O=C(c1ccc2c3c(cccc13)CC2)C1CCCN(Cc2ncc[nH]2)C1 (stereo unspecified), the outcome is reported as “inactive”. With COCC1CCCN(Cc2cn[nH]c2-c2cc3ccccc3o2)C1 (stereo unspecified) the outcome was “inactive”. With COc1ccccc1NC(=O)CSC1CC(=O)N(c2ccc3c(c2)OCO3)C1=O (stereo unspecified) the outcome was “inactive”. For NS(=O)(=O)c1ccc(CCNS(=O)(=O)c2cccc(C(=O)O)c2)cc1, the outcome was “inactive”. With COc1cccc(C(=O)CC(=O)C(=O)Nc2cc(OC)c(OC)c(OC)c2)c1 the outcome was “inactive”. For Cc1ccc(/C=C2\SC(=S)N(c3cccnc3)C2=O)o1, the outcome was “inactive”. In the case of COc1ccc(OC)c(NC(=O)CSc2nnc3ccc(-c4ccncc4)nn23)c1, the outcome is reported as “inactive”. With Cn1c(CN2CCCCC2)nc2cc(NS(=O)(=O)c3ccc(Cl)cc3)ccc21 the outcome was “inactive”. In the case of CCOC(=O)C1=C(C)NC(=O)NC1c1ccc(NC(C)=O)cc1 (stereo unspecified), the outcome is reported as “inactive”. In the case of COC(=O)CNC(=O)c1ccc(=O)oc1, the outcome is reported as “inactive”. With CN1CCC(=C2c3ccccc3C=Cc3ccccc32)CC1 the outcome was “inactive”. For CN1CCN(c2ccc(C(=O)c3cn(-c4ccc(F)c(Cl)c4)nn3)cc2)CC1, the outcome was “inactive”. With CN1CCCN(C(=O)COc2ccc(F)cc2Cl)CC1 the outcome was “inactive”. For CCn1c(-c2ccncc2)n[nH]c1=S, the outcome was “inactive”. In the case of COc1cc(C)c(Cl)cc1S(=O)(=O)n1cnc(C)c1, the outcome is reported as “inactive”. With Cn1c(=NC(=O)COc2ccccc2)sc2cccc(F)c21 the outcome was “inactive”. In the case of O=[N+]([O-])c1ccc(O)c2ncccc12, the outcome is reported as “inactive”. With C#CC(=O)N(c1cccc(OC)c1)C(C(=O)NC1CCCC1)c1cccs1 (stereo unspecified) the outcome was “inactive”. For CCN(CC)CCSc1nnc2c3ccccc3n(Cc3ccccc3)c2n1, the outcome was “inactive”. In the case of C=CCn1c(C)cc(C(=O)CSc2n[nH]c(N)n2)c1C, the outcome is reported as “inactive”. With Cc1nc2scc(C)n2c(=O)c1S(=O)(=O)N1CCN(c2cccc(C(F)(F)F)c2)CC1 the outcome was “inactive”. With O=[N+]([O-])c1ccc(N2CCNCC2)cc1NCc1cccnc1 the outcome was “inactive”. For COc1nnc(-c2ccc(N3CCOCC3)c(NC(=O)c3ccc(C)cc3)c2)c2ccccc12, the outcome was “inactive”. In the case of CN(C)CCCN(C(=O)c1cc2cc([N+](=O)[O-])ccc2s1)c1nc2cc3c(cc2s1)OCCO3, the outcome is reported as “inactive”. In the case of CCSC1=NCN(CCCC(=O)O)CN1, the outcome is reported as “inactive”. With COc1cc(C(=O)N/N=C/c2coc3ccccc3c2=O)cc(OC)c1OC the outcome was “inactive”. In the case of CC(C)C(c1nnnn1Cc1ccccc1)N(CCCO)Cc1cc2cc3c(cc2[nH]c1=O)OCO3 (stereo unspecified), the outcome is reported as “inactive”. With CC(C)Cc1nc(N2CCOCC2)c(C#N)c2c1COC(C)(C)C2 the outcome was “inactive”. For CCNC(=S)N1CCN(CC)CC1, the outcome was “inactive”. In the case of COc1ccc(OC)c(NC(=O)CCNS(=O)(=O)c2ccc3c(c2)c(=O)n(C)c(=O)n3C)c1, the outcome is reported as “inactive”. In the case of Cc1ccc(/C=N/NC(=O)Cc2cccn2C)cc1, the outcome is reported as “inactive”. With Cc1cc(Cl)ccc1OCC(=O)N/N=C/c1ccncc1 the outcome was “inactive”. For CCOC(=O)c1[nH]c2ccc(Cl)cc2c1NC(=O)c1nonc1C, the outcome was “inactive”. With NS(=O)(=O)c1cc2c(cc1Cl)NC(Cc1ccccc1)NS2(=O)=O (stereo unspecified) the outcome was “inactive”. With CN(Cc1ccccc1)S(=O)(=O)c1csc(C(N)=O)c1 the outcome was “inactive”. For Cn1cc(S(=O)(=O)Nc2ccc(OC(F)(F)F)cc2)c(=O)n(C)c1=O, the outcome was “inactive”. With CCOc1ccc2ccccc2c1C(=O)N[C@@H]1C(=O)N2[C@@H]1SC(C)(C)[C@@H]2C(=O)O the outcome was “inactive”. With O=C(c1ccccc1)N1CCN(c2ccc([N+](=O)[O-])c(NCc3ccco3)c2)CC1 the outcome was “inactive”. With CN(C)C(=O)CSc1nnc(Cc2ccc([N+](=O)[O-])cc2)o1 the outcome was “inactive”.
